Assay results: PubChem BioAssay AID1159580 (chemical genetic matrix, 2015)
Several values for one entry are separate records, joined by “and”; a condition that tells them apart may be missing. Equal entries are not always repeated. Among all 5,500 compounds or so, about 2,000 (36%) were called active. Roughly 18% stayed inconclusive and do not appear here. No stated cut-off is given here; in the data, active means normalized growth mostly below about 0.91 (no sharp cut-off); inconclusive means no clear call, values can overlap the other calls; inactive means mostly above about 0.92. The list shows a part of the results.

Experiment: chemical genetic growth profiling, strain panel (AID 1159580);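 further: tested at 20 µM; growth read once vehicle control cultures reached saturation at 30 °C; 1 = growth at the plate median or of vehicle wells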
Details: S. cerevisiae deletion strains, growth OD

Measured: normalized growth

CC(=O)N[C@@H](Cc1c[nH]c2ccccc12)C(N)=O
inactive: locus YAL013W, strain DEP1, stronger effect = lower value 1.09 | locus YAL021C, strain ccr4, stronger effect = lower value 1 | locus YAL026C, strain drs2, stronger effect = lower value 1 | locus YAL030W, strain snc1, stronger effect = lower value 1.02 | locus YBL061C, strain skt5, stronger effect = lower value 1.02 | locus YBR009C, strain hhf1, stronger effect = lower value 1.01 | locus YBR021W, strain FUR4, stronger effect = lower value 1.02 | locus YBR023C, strain chs3, stronger effect = lower value 1.02 | locus YBR171W, strain sec66, stronger effect = lower value 1.01 | locus YBR229C, strain ROT2, stronger effect = lower value 0.965 | locus YBR231C, strain swc5, stronger effect = lower value 1.02 | locus YBR279W, strain paf1, stronger effect = lower value 1.01 | locus YCL011C, strain gbp2, stronger effect = lower value 1.02 | locus YCL016C, strain dcc1, stronger effect = lower value 1.01 | locus YCL029C, strain bik1, stronger effect = lower value 0.999 | locus YCL061C, strain MRC1, stronger effect = lower value 1.02 | locus YCL069W, strain vba3, stronger effect = lower value 1.02 | locus YCR088W, strain abp1, stronger effect = lower value 1.03 | locus YDL005C, strain med2, stronger effect = lower value 1.04 | locus YDL035C, strain GPR1, stronger effect = lower value 0.985 | locus YDL040C, strain nat1, stronger effect = lower value 1.02 | locus YDL074C, strain BRE1, stronger effect = lower value 0.948 | locus YDL101C, strain DUN1, stronger effect = lower value 0.977 | locus YDL134C, strain PPH21, stronger effect = lower value 0.985 | locus YDL185W, strain tfp1, stronger effect = lower value 0.972 | locus YDL192W, strain arf1, stronger effect = lower value 0.99 | locus YDR001C, strain nth1, stronger effect = lower value 1.01 | locus YDR069C, strain doa4, stronger effect = lower value 1.03 | locus YDR101C, strain arx1, stronger effect = lower value 0.997 | locus YDR137W, strain rgp1, stronger effect = lower value 1.01 | locus YDR150W, strain NUM1, stronger effect = lower value 0.972 | locus YDR159W, strain sac3, stronger effect = lower value 1.03 | locus YDR162C, strain NBP2, stronger effect = lower value 0.945 | locus YDR195W, strain ref2 1.05 | locus YDR297W, strain sur2, stronger effect = lower value 1.03 | locus YDR318W, strain mcm21, stronger effect = lower value 1 | locus YDR334W, strain swr1, stronger effect = lower value 1.01 | locus YDR335W, strain msn5, stronger effect = lower value 1 | locus YDR388W, stronger effect = lower value 1 | locus YDR392W, strain spt3, stronger effect = lower value 0.953 | locus YDR502C, strain sam2, stronger effect = lower value 0.996 | locus YEL003W, strain gim4, stronger effect = lower value 1.01 | locus YEL037C, strain rad23, stronger effect = lower value 1.02 | locus YEL061C, strain CIN8 (second series), stronger effect = lower value 1.02 | locus YEL061C, strain CIN8, stronger effect = lower value 0.99 | locus YER015W, strain faa2, stronger effect = lower value 1.02 | locus YER016W, strain bim1, stronger effect = lower value 1.01 | locus YER110C, stronger effect = lower value 1 | locus YER111C, strain swi4, stronger effect = lower value 1.01 | locus YER155C, strain BEM2 (second series), stronger effect = lower value 1.06 | locus YER155C, strain BEM2, stronger effect = lower value 1.01 | locus YER167W, strain BCK2, stronger effect = lower value 1.01 | locus YFR010W, strain ubp6, stronger effect = lower value 1.02 | locus YGL078C, strain dbp3, stronger effect = lower value 0.994 | locus YGL086W, strain mad1, stronger effect = lower value 1 | locus YGL167C, strain pmr1, stronger effect = lower value 1.01 | locus YGL173C, strain kem1, stronger effect = lower value 1.02 | locus YGL227W, strain vid30, stronger effect = lower value 1.03 | locus YGL240W, strain doc1, stronger effect = lower value 1.05 | locus YGL248W, strain PDE1, stronger effect = lower value 0.986 | locus YGL253W, strain hxk2, stronger effect = lower value 1.01 | locus YGR078C, strain PAC10, stronger effect = lower value 0.97 | locus YGR135W, strain pre9, stronger effect = lower value 0.983 | locus YGR229C, strain SMI1, stronger effect = lower value 0.973 | locus YGR252W, strain gcn5, stronger effect = lower value 1.02 | locus YHR013C, strain ard1, stronger effect = lower value 1.03 | locus YHR027C, strain rpn1, stronger effect = lower value 1.01 | locus YHR030C, strain SLT2, stronger effect = lower value 1 | locus YHR079C, strain IRE1 (second series), stronger effect = lower value 1.01 | locus YHR079C, strain IRE1, stronger effect = lower value 0.99 | locus YHR094C, strain hxt1, stronger effect = lower value 0.995 | locus YHR129C, strain ARP1, stronger effect = lower value 0.994 | locus YHR142W, strain chs7, stronger effect = lower value 1 | locus YHR200W, strain rpn10, stronger effect = lower value 1.01 | locus YIL066C, strain RNR3, stronger effect = lower value 0.973 | locus YIL073C, strain SPO22, stronger effect = lower value 1.06 | locus YIL125W, strain kgd1, stronger effect = lower value 0.989 | locus YIR030C, strain dcg1, stronger effect = lower value 1 | locus YJL092W, strain hpr5, stronger effect = lower value 1.02 | locus YJL095W, strain BCK1 (second series), stronger effect = lower value 1.02 | locus YJL095W, strain BCK1, stronger effect = lower value 0.994 and 1.02 | locus YJL115W, strain asf1, stronger effect = lower value 1.04 | locus YJL129C, strain trk1, stronger effect = lower value 1.08 | locus YJL134W, strain LCB3, stronger effect = lower value 0.997 | locus YJL154C, strain vps35, stronger effect = lower value 1.02 | locus YJL164C, strain tpk1, stronger effect = lower value 1.02 | locus YJL166W, strain qcr8, stronger effect = lower value 1.04 | locus YJL168C, strain set2, stronger effect = lower value 0.994 | locus YJL187C, strain SWE1 (second series), stronger effect = lower value 0.972 | locus YJR043C, strain POL32, stronger effect = lower value 1.05 | locus YJR066W, strain TOR1, stronger effect = lower value 0.923
